Results published in ChEMBL document CHEMBL1157539, “Thousands of chemical starting points for antimalarial lead identification” (Nature, 2010).

What follows are compounds tested on Plasmodium falciparum (assay: GSK_TCMDC: Inhibition of Plasmodium falciparum Dd2 in whole red blood cells, using parasite LDH activity as an index of growth. Test compounds present at 2uM).
Type: functional

| SMILES | Inhibition |
| --- | --- |
| O=C(Nc1ccc(N2CCCCC2)c(Cl)c1)c1ccco1 | 95% |
| COCCn1ccc2c3c(N)nc(N)nc3ccc21 | 29% |
| CC(C)(CNCc1cc(Cl)cc(Cl)c1)c1nc(-c2ccnc(N)n2)c(-c2ccc(Cl)c(O)c2)[nH]1.Cl | 2% |
| O=C1OC2(CN1CC1CCN(Cc3ccc(O)c(Cl)c3)CC1)c1ccccc1-c1ccccc12 | 96% |
| Cc1nnc2c(NC(=O)NC(C)C)cc3cc(-c4ccc(CN5CCCCC5)cc4)ccc3n12 | 8% |
| CC(C)(CNCc1ccc(F)c(F)c1)c1nc(-c2ccc(Cl)c(O)c2)c(-c2ccncc2)[nH]1.Cl | 89% |
| CCOc1cc(C(=O)Nc2ccc3nc(N(CC)CC)cc(C)c3c2)cc(OCC)c1OCC | 9% |
| Cl.Cn1nc(C(F)(F)F)cc1-c1ccc(C(=O)Nc2ccc3c(c2)CNCC3(C)C)s1 | 36% |

These compounds were tested on HepG2 (assay: GSK_TCMDC: Percent inhibition of human HepG2 cell line. Test compounds present at 10uM.).
Type: functional

| SMILES | Inhibition |
| --- | --- |
| FC(F)(F)c1ccc2[nH]c(-c3cccc(-c4ccc(CNCCN5CCNCC5)cc4)c3)nc2c1.O=C(O)C(F)(F)F | 17% |
| CCCCCCN1CCC(NCc2ccc(CN(C)C)cc2)CC1.O=C(O)C(F)(F)F | 18% |
| O=C(O)C(F)(F)F.O=S(=O)(NCCN1CCCC1)c1cccc(-c2ccc(CNC3Cc4ccccc4C3)cc2)c1 | 79% |
| CC(C)NC[C@@H](O)[C@H](Cc1ccccc1)NC(=O)c1cc2c3c(c1)c(C(C)C)cn3CCS(=O)(=O)N2C.O=CO | 5% |
| Cc1cc(C2NC(=O)c3ccccc3N2)c(C)n1-c1ccc2c(c1)OCO2 (configuration not stated) | 13% |
| O=c1c2ccccc2[nH]c2nc3ccccc3c(Nc3ccccc3)c12 | 8% |
| O=C(Nc1ccsc1)Nc1cccc(-c2cccc(-c3nc4cc(C(F)(F)F)ccc4[nH]3)c2)c1 | 76% |
| O=C(NC1CCN(c2ccc(F)cc2[N+](=O)[O-])CC1)c1cccs1 | 0% |
| O=C(NCc1cccc(CN2CCOCC2)c1)c1cc(Br)cc(N2CCN(c3ccncc3)CC2)c1.O=C(O)C(F)(F)F | 25% |
| CS(=O)(=O)n1c(CN2CCN(c3ncc(C(F)(F)F)cc3Cl)CC2)nc2ccccc21 | 0% |
| O=C(NCc1cccc(C(F)(F)F)c1)C1CCCN(C(=O)c2ccc(O)c(-c3ccc(Cl)c(Cl)c3)c2)C1 (configuration not stated) | 1% |
| COc1ccc(CCn2c(=N)c(C(=O)NCc3cccnc3)cc3c(=O)n4cccc(C)c4nc32)cc1 | 5% |
| C=CCNS(=O)(=O)c1ccc(NC(=O)C(C)Oc2ccc([N+](=O)[O-])cc2)cc1 (configuration not stated) | 14% |
| CCc1cn2c3c(cc(C(=O)N[C@@H](Cc4cccc(Cl)c4)[C@H](O)CNC4CCCCC4)cc13)N(C)S(=O)(=O)CC2.O=CO | 12% |
| N#Cc1ccc(NC(=O)Nc2ccc(OC(F)(F)F)cc2)cc1 | 43% |
| O=C(O)C(F)(F)F.c1cc(-c2ccc(CNCCCn3ccnc3)cc2)cc(-c2nc3ccccc3[nH]2)c1 | 17% |
| O=[N+]([O-])c1ccc2c(c1)c1ccccc1n2Cc1ccccc1O | 0% |
| CCN(CC)CCOc1ccc(Nc2ncc3cc(-c4c(Cl)cccc4Cl)c(=O)n(C)c3n2)cc1 [PD-0166285] | 72% |
| Cc1cccc2nc(-c3cccc(-c4ccc(CNCc5ccccc5)cc4)c3)[nH]c12.O=C(O)C(F)(F)F | 33% |
| CN1CCN(CCCN(C(=O)Nc2cc(C(F)(F)F)cc(C(F)(F)F)c2)c2ccccc2Cc2ccccc2)CC1 | 35% |
| Cc1cc(N2CCCC2)nc(Nc2ccc(NC(=O)C(C)(C)C)cc2)n1 | 24% |
| O=C(CCc1c[nH]cn1)Nc1cccc(-c2ccc(-c3nc4cc(F)ccc4[nH]3)s2)c1 | 17% |
| CCNc1cc(C(=O)N[C@@H](Cc2ccccc2)[C@H](O)CN[C@@H](C)c2cccc(OC)c2)cc(N2CCCC2=O)c1.O=CO | 5% |
| OC(CNCc1ccccc1OCc1ccccc1)c1cc(C(F)(F)F)cc(C(F)(F)F)c1 (configuration not stated) | 3% |
| COc1ccc(C=NN=c2cc(C)[nH]c3ccccc23)cc1OC | 19% |
| COc1ccc(-c2ccc(CNCc3ccc(F)cc3)cc2)cc1S(=O)(=O)NCCN1CCCC1.O=C(O)C(F)(F)F | 24% |
| O=C(Nc1cccc(C(F)(F)F)c1)NC1CCN(c2ccnc3ccccc23)CC1.O=C(O)C(F)(F)F | 23% |
| CCCCN(CCCC)C(=N)c1cccc2c1CCCC2.Cl | 11% |
| CNC(=O)CSc1nnc(-c2ccc(C)cc2)c(-c2ccc(C)cc2)n1 | 2% |
